High-throughput results (PubChem BioAssay)
A selection: hits, their analogues and other compounds. The true share with any hit is near 10%.
GLS inh: inhibitors of human glutaminase (GLS). GLS enzymatic activity, qHTS titration. Potency, µM (titrated, usually from 45.5 µM), inactives show at the top dose activity change, negative = inhibition, hits mostly inhibitors. hit rate 0.21% among 410,000. AID 624170; note: % is set by controls: 0 for no effect and ±100 for the full control effect
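Human kidney-isoform GLS in 45 mM KH2PO4 pH 8.2, 0.02% Tween-20, with compound, started with 1mM L-Glutamine (added stock). Glutamate oxidase/HRP/Amplex red coupled fluorescence read at start and after 30 min at RT.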
HP1b binding inh: inhibitors of HP1-beta chromodomain binding to methylated histone tails; P83916; AlphaScreen HP1-beta / biotin-H3K9me3 peptide binding; Potency, µM (doses to about 114 µM), without a hit: at the highest dose activity change, negative = inhibition, most hits filed as inhibitors; hit rate 0.56% among 390,000; AID 540317; note: nearly all actives have a fitted effect of over 70% in size
Target sequence (P83916 whole entry, looked up): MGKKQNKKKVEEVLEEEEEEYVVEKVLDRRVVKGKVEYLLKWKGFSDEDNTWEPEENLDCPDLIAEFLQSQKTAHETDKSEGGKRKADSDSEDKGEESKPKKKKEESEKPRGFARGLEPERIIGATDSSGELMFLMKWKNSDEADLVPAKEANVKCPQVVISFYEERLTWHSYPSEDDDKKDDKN
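HP1-beta protein (50 nM final) preincubated 30 min at room temperature with biotinylated H3(1-18)K9me3 peptide (50 nM) in PBS pH 7.4, 0.01% Tween-20, then compound added for 30 min. AlphaScreen streptavidin donor/nickel chelate acceptor beads (10 ug/mL final), 30 min dark, luminescence read.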
BAZ2B block: BAZ2B (human) inhibition. AID 504333. AlphaScreen BAZ2B-H3K14Ac peptide displacement. hit rate 4.4% among 360,000. Q9UIF8. Potency, µM (series often up to 114 µM), for inactives: at the top dose activity change, negative = inhibition, most hits filed as inhibitors; note: % is set by controls: 0 for no effect and ±100 for the full control effect; nearly all actives have a fitted effect of over 60% in size
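Inhibition is scored as reduced AlphaScreen emission. The BAZ2B/b-H3(5-23)K14Ac complex (50 nM each) in PBS pH 7.4, 0.01% Tween-20 meets compound (up to 110 uM) for 30 min at RT before bead addition.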
JMJD2A Tudor inh: JMJD2A Tudor domain (human) inhibition; O75164; AlphaScreen JMJD2A-Tudor / H3K4me3 peptide binding; Potency, µM (highest dose often 114 µM), without a hit: at the highest dose activity change, negative = inhibition, actives largely listed as inhibitors; hit rate 4.4% among 390,000; note: % is set by controls: 0 for no effect and ±100 for the full control effect; nearly all actives have a fitted effect of over 50% in size
G9a block: blocks human histone lysine methyltransferase G9a | Q96KQ7 | G9a H3K9 monomethylation, AlphaScreen, 2 h | Potency, µM (doses to about 102 µM), inactives show at the top dose activity, negative = inhibition, most hits filed as inhibitors | hit rate 8.8% among 350,000 | AID 504332; note: % is set by controls: 0 for no effect and ±100 for the full control effect; nearly all actives have a fitted effect of over 75% in size
Target sequence (Q96KQ7 913-1193 limits assumed): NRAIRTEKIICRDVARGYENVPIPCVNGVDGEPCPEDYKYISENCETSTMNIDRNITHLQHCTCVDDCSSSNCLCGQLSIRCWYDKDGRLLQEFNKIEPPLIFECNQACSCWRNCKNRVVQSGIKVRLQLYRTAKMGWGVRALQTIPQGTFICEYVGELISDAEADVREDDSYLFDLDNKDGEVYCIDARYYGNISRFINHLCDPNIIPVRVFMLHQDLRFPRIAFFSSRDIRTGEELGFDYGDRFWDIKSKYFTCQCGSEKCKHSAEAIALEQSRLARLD
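Chemiluminescent proximity detection of H3K9 monomethylation, read after 10 min bead incubation in the dark. Reaction: 20 nM G9a, 500 nM biotin-H3K9 peptide, 20 uM SAM cofactor, 2 h, room temperature, following 15 min enzyme-compound preincubation.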
The depositor's hits bear a star; ? = inconclusive; · = no result given; [ ] = dose if it differs, or a comment. Calls come from the whole dose curve; as a rule, active = well fitted curve in the direction sought with a large enough effect; inconclusive = small, poorly fitted or top-dose-only effect, or another doubt; inactive = no such curve, though single readings can be large; an effect the other way counts as inactive or inconclusive. Potency is the fitted concentration of half-maximal effect.

SMILES	GLS inh	HP1b binding inh	BAZ2B block	JMJD2A Tudor inh	G9a block
CCc1ccc2oc(-c3ccc(C)c(NC(=O)Cc4ccccc4)c3)nc2c1	-16%	61%	39%	-14%	42%[59 µM]
O=C(Oc1c(Cl)cc(Cl)c2cccnc12)c1ccco1	28%	23%	?	89µM*	?
Cc1ccc2c(C)ccc(O)c2n1	12%	5%	?	-7%	3.5µM*
CC(C)Oc1ccc(CCc2n[nH]c(=S)n2-c2ccccc2)cc1	-23%	-9%	-23%	-33%	2.5µM*
COc1ccc(-c2[nH]ncc2CN(C)C(C)c2ccncn2)c(F)c1 (stereo not drawn)	-9%	21%	3%	-18%	·
O=C(NC(=S)NNC(=O)c1ccco1)c1ccc(F)cc1	19%	55%	1%	0%	13µM*
Cc1ccc(S(=O)(=O)CCC(=O)OCC(=O)N2CCN(S(=O)(=O)c3ccccc3)CC2)cc1	-8%	35%	8%	-16%	50µM*
N#CCCNC(=O)CCN1CCCCC1	4%	8%	-7%	-7%	56µM*
CN(c1cccc(F)c1)c1cc2c(c3c1ccn3C)C1CCC2O1 (stereo not drawn)	-7%	·	·	·	·
S=C(Nc1ccccc1)Nc1nc2ccccc2n1CCOc1ccc(Br)cc1	-8%	-1%	3.2µM*	?	?
Cc1ccc(NN=C2c3ccccc3-c3ccccc32)cc1	0%	?	?	56µM*	8.9µM*
CCOc1ccc(S(=O)(=O)N2Cc3ccccc3CC2C(=O)Nc2ccc(NC(C)=O)cc2)cc1 (stereo not drawn)	-13%	2%	-34%	-35%	-40%[59 µM]
COc1ccc(S(=O)(=O)N2CCOCC2)cc1NC(=O)c1ccc(S(=O)(=O)N(C)c2ccccc2OC)cc1	-1%	23%	·	-22%	·
COc1ccc(NC(=O)CCc2nnc3ccc(NCc4ccco4)nn23)cc1OC	-13%	33%	?	-30%	-9%
COC(=O)c1ccc(NC(=S)NC2CC(C)(C)NC(C)(C)C2)cc1	5%	24%	-13%	-17%[57.1 µM]	?
O=C(/C=C/c1ccc(-c2ccccc2[N+](=O)[O-])o1)c1ccc(F)cc1	-5%	?	22µM*	?	35µM*
CCSC1=NC(C)(C)C=C(C)N1	-3%	7%	0%	-9%	20%[59 µM]
COc1cc(C(=O)Nc2ccc(C#N)cc2)c([N+](=O)[O-])cc1OC	-5%	19%	-1%	-24%	-50%
CC(=O)Nc1ccc(C(=O)NNC(=O)C2CC2)cc1	10%	26%	-6%	-2%	·
COc1ccc(-c2nc3n(n2)C(=O)CC(c2ccco2)S3)cc1 (stereo not drawn)	-1%	-2%	?	32µM*	2.2µM*
COc1ccc(-c2csc(NCCn3c(C)nc4cc(C(F)(F)F)ccc43)n2)cc1	-11%	-8%	·	-31%	·
CCCn1c(/C=C/c2cc[n+](C)cc2)nc2ccccc21	2%	12%	?	?	40µM*
COc1ccccc1NC(C)=[N+](C)CCNS(=O)(=O)c1ccc(Cl)cc1	12%	?	25µM*	?	?
COc1ccc(CCC(=O)Nc2ccc(C)c([N+](=O)[O-])c2)cc1	3%	-26%	?	?	10µM*
COC(=O)C1=C(NC(=O)c2ccccc2C)CCS1	-7%	2%	-4%	79µM*	-34%
Cc1ccc(NC(=O)C2(C)CCN2Cc2ccccc2OC(F)F)cc1 (stereo not drawn)	31%	·	·	·	·
CCOC(=O)N1CCN(S(=O)(=O)CCNC(=O)c2cccc(OC)c2)CC1	4%	22%	-1%	0%	50µM*
CCCN1C(=O)/C(=C/c2ccncc2)SC1=S	6%	?	25µM*	?	45µM*
